Data: PubChem BioAssay AID1704 (The Scripps Research Institute Molecular Screening Center, 2009)
This is one part of the list. A number with no mark means an inactive call. Active and inactive are the calls of the source.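 How the source made its calls: active means inhibition above the mean of stimulated solvent-only control wells plus 3 SD (cut at about 22% in these data); inactive means the rest.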

Test: blockers of isoproterenol-driven CNG channel signal – cell-based, HEK293-CNG parental, membrane potential fluorescence, Y1 set, counter-screen for NPY-Y1 potentiator/agonist project (AID 1704);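 further: 0% = isoproterenol-stimulated DMSO wells and 100% = unstimulated DMSO wells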
Conditions: isoproterenol cAMP, at 3.6 µM, stronger effect = higher value

Structure (SMILES) | inhibition
COC(=O)c1ccc(NC(=O)CN(c2ccc(C)cc2)S(=O)(=O)c2c(C)n[nH]c2C)cc1 | 36.6% (active)
Cc1ccccc1NCC(=O)N/N=C\c1ccc([N+](=O)[O-])s1 | 33.8% (active)
O=C(Nc1ccccc1C(F)(F)F)c1cc(-c2ccc(O)cc2)on1 | -10.9%
CSc1nc(-c2ccco2)nn1C(=O)c1ccccc1Cl | 12.3%
O=C(c1cccs1)N1CCN(C(=O)N2CCOCC2)CC1 | 1.33%
CCn1c2ccccc2c2cc(NC(=O)Nc3ccc([N+](=O)[O-])cc3C)ccc21 | 16.4%
CC1=C/C(=N\OS(=O)(=O)c2ccccc2)C=CC1=O | 16.7%
CN1C(=O)c2ccccc2C(C(=O)NCCCN2CCCC2)C1c1c[nH]c2ccccc12 (stereo unspecified) | -0.85%
O=[N+]([O-])c1cc(Cl)cc(/C=N/NC(=S)Nc2cc(S(=O)(=O)N3CCOCC3)ccc2Cl)c1O | 66.5% (active)
O=C1/C(=C/c2coc3ccc(O)cc3c2=O)SC(=S)N1c1ccccc1 | 11.7%
Cc1cccc(OCC(O)CN2CCN(CCN3C(=O)c4cccc5cccc(c45)C3=O)CC2)c1C (stereo unspecified) | 51.3% (active)
N#Cc1ccc(C(=O)Nc2nc(-c3cccs3)c(C(=O)C(F)(F)F)s2)cc1 | -18.5%
COCCn1nnnc1C(c1ccccc1Cl)N1CCN(c2ccccc2OC)CC1 (stereo unspecified) | -5.71%
COC(=O)c1sc(-c2ccc(C(C)(C)C)cc2)cc1NC(=O)/C=C/C(=O)O | 24.5% (active)
O=C(Nc1ccc2c(c1)CCC2)c1cccc(S(=O)(=O)Nc2ccccc2Cl)c1 | 7.5%
CC(=O)c1ccc(NC(=O)C2CC(=O)Nc3nc4ccccc4n32)cc1 (stereo unspecified) | 32.8% (active)
